This is a sample that favours compounds with a hit; in the whole collection about 3.2% have one here.
TWEAK Fn14 block – TWEAK-Fn14 signaling inhibition | TWEAK-stimulated Fn14 reporter cells, luciferase luminescence, 8 h | inhibition, % at 10 µM | 2% of 360,000 active | AID 1159606; in the data active means inhibition above about 50%
EWS-Fli inh – inhibitors of EWS/Fli oncoprotein transcriptional activity. 0.67% of 350,000 active. A673 NR0B1-luciferase reporter, viability-normalised. inhibition, % at 12.6 µM;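 active means mean inhibition of at least 50% after viability correction, with every replicate also passing that limit; inconclusive means mean reaches 50% but only one of two replicates passes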;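 further: firefly luciferase signal divided by Alamar Blue viability fluorescence both relative to DMSO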
EBV LMP1 NFkB – inhibitors of Epstein-Barr LMP1-induced NF-kappaB reporter; LMP1-induced NF-kappaB luciferase reporter cells, luminescence; inhibition, % at 12.5 µM; 0.69% of 350,000 active; AID 504558; in the data active means inhibition above about 41%; inconclusive means no clear call, values can overlap the other calls
TROY NFkB inh – blocks TROY-dependent signaling in reporter cells | 0.98% of 360,000 active | Q293 LMP1-TROYcd NF-kB luciferase reporter, 4 h | inhibition, % at 10 µM;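 active means compounds whose plate-normalised and pattern-corrected inhibition of the luciferase reporter signal at the single screening dose is 50% or more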
PAX8 reporter – PAX8 transcriptional activity inhibition. RMG-I TPO-luciferase reporter, SteadyGlo, 24 h. inhibition, % at 12.6 µM. 1.2% of 360,000 active;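 active means mean replicate inhibition at least 60% with every replicate also reaching 60%; inconclusive means only one of the two criteria is met; inactive means mean below 60% and not all replicates reaching 60%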;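 further: luciferase light reporting Pax8 driven TPO promoter activity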
LGR2 antag – blocks bursicon-induced cAMP signaling via Drosophila LGR2; HEK293 LGR2, CRE-luciferase, bursicon-stimulated, 4 h; 0.35% of 380,000 active; inhibition, % at 9.99 µM;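 active means drop in luminescence signal, shown as inhibition above about 50% in the replicate tests, limit read from the data, passing the limit was not always enough; inconclusive means probably only some replicates passing the limit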;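 further: agonist challenge used bursicon conditioned medium at about half maximal strength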
Hits are given with their value; . = inactive; ? = inconclusive; / = no result given.

SMILES	TWEAK Fn14 block	EWS-Fli inh	EBV LMP1 NFkB	TROY NFkB inh	PAX8 reporter	LGR2 antag
CCS(=O)(=O)Nc1cccc(-c2nc3cccnc3s2)c1	.	.	.	.	.	.
Cc1ccc2c(c1)[C@H]1[C@H](CO2)[C@H](c2ccccc2)[C@]2(C)C(=O)Nc3ccc(Cl)cc3C(=O)N12	.	.	.	.	.	/
Oc1ccccc1-c1cc(C(F)(F)C(F)F)nc(-c2ccccc2)n1	.	/	.	.	/	.
N=c1ccn(CC(=O)c2ccc(-c3ccccc3)cc2)cc1	.	.	.	.	83	.
CC(C)CC#Cc1cnc2c(c1)C(=O)N([C@H](C)CO)C[C@H](C)[C@@H](CN(C)C(=O)c1cccnc1)O2	/	.	/	/	/	.
Cc1ccn2c(c1)nc(=S)n2C(=O)c1ccccc1	98	71	49	74	.	/
C=CCN1c2ccccc2Sc2cnccc21	56	.	.	.	.	.
COc1ccc(OC)c(NC(=O)CSc2ncnc3c2cnn3-c2ccccc2Cl)c1	74	/	.	.	/	/
C[C@H]1CN([C@@H](C)CO)C(=O)Cc2cc(NC(=O)C3CC3)ccc2O[C@@H]1CN(C)Cc1ccc(-c2ccccc2)cc1	/	.	/	/	103	.
Cc1ccc(S(=O)(=O)N(C)C[C@@H]2Oc3cc(C4=CCCC4)ccc3S(=O)(=O)N([C@H](C)CO)C[C@@H]2C)cc1	/	.	/	/	67	.
CCc1nc2ccccc2c(C(=O)OCC(=O)Nc2cccc(S(=O)(=O)NC3=NCCCCC3)c2)c1C	80	.	.	60	.	.
O=C(Nc1ccc(F)cc1)N1CC(=O)N2[C@H](CO)[C@@H](c3ccc(Br)cc3)[C@@H]2C1	/	.	/	/	.	.
COc1ccc(OCc2cc(C(=O)N(C)C3CCOCC3)no2)c2ccccc12	79	/	.	.	.	.
Cn1ncc2c(O/N=C(\N)c3ccc(C(C)(C)C)cc3)ncnc21	100	/	.	.	/	/
COc1ccc2c3c(n(C)c2c1)[C@H](CO)N(Cc1ccncc1)CC31CCN(C(=O)C2CCCCC2)CC1	/	.	/	/	.	.
COc1ccc(S(=O)(=O)N(C)C[C@H]2Oc3ccc(NC(=O)Nc4ccc5c(c4)OCO5)cc3CC(=O)N([C@@H](C)CO)C[C@H]2C)cc1	/	.	/	/	.	.
C[C@@H]1CN([C@@H](C)CO)S(=O)(=O)c2ccc(C#C[C@@H](C)O)cc2O[C@H]1CN(C)Cc1ccc(-c2ccccc2)cc1	/	.	/	/	92	.
Cc1ccc(S(=O)(=O)Nc2ccc3c(c2)C(=O)N([C@H](C)CO)C[C@H](C)[C@@H](CN(C)C(=O)NC2CCCCC2)OCCCC[C@H](C)O3)cc1	/	.	/	/	.	.
O=C(N/N=C\c1c(O)ccc2ccccc12)c1ccc(S(=O)(=O)N2CCCCC2)cc1	.	/	68	.	.	.
COc1ccc2c(c1)C(=O)N1[C@H]3c4cc(C)ccc4OC[C@@H]3[C@H](c3ccccc3)[C@]1(C)C(=O)N2	.	64.1	.	.	.	.
OC(c1ccccc1)(c1ccccc1)C1CCN(CCCOc2ccc(C(F)(F)F)cc2)CC1	/	.	/	/	.	107
C[C@@H]1CCCCO[C@H](CN(C)Cc2ccc(Cl)c(Cl)c2)[C@@H](C)CN([C@@H](C)CO)C(=O)c2cc(NS(=O)(=O)c3ccccc3)ccc2O1	/	.	/	/	103	/
COc1ccc(C(=O)Nc2ccc(NC(=O)c3cccc(OC)c3)cn2)cc1	.	.	.	.	.	.
COCCOC(=O)c1cc(C(=O)c2cc(F)ccc2O)coc1=N	.	/	.	.	.	/
C[C@@H]1CN([C@@H](C)CO)S(=O)(=O)c2ccc(-c3ccccc3)cc2O[C@H]1CN(C)Cc1cccnc1	/	67	/	/	?	.
SMILES	TWEAK Fn14 block	EWS-Fli inh	EBV LMP1 NFkB	TROY NFkB inh	PAX8 reporter	LGR2 antag
Cc1nc2c(-c3ccc(Cl)cc3)c(C)[nH]n2c(=O)c1Cc1ccccc1	.	.	43.4	.	61.6	.
N#C[C@H]1[C@@H](c2ccccc2C2=CCCC2)[C@@H](CO)N1S(=O)(=O)c1ccccc1	/	.	/	/	/	.
C[C@@H]1CCCCO[C@H](CN(C)C(=O)Nc2ccc(F)cc2)[C@H](C)CN([C@H](C)CO)C(=O)c2cc(NC(=O)C3CCCCC3)ccc2O1	/	.	/	/	.	.
COc1cc(OC)cc(C(=O)NCC(=O)OCC(=O)c2cc(C)n(Cc3ccco3)c2C)c1	.	.	.	.	92	.
Cc1ccc(S(=O)(=O)N2CCC[C@H]2C(=O)Nc2ccccc2Cl)cc1	.	.	.	.	.	.
COc1cc(C=NNc2ccccc2)ccc1OC(=O)c1ccccc1	.	.	.	.	.	.
C[C@@H]1CN([C@H](C)CO)C(=O)c2cccc(NC(=O)Nc3cccc4ccccc34)c2O[C@@H]1CN(C)Cc1ccc(-c2ccccc2)cc1	/	.	/	/	/	.
C[C@@H]1CN([C@H](C)CO)C(=O)c2cc(NC(=O)Nc3ccc(C(F)(F)F)cc3)ccc2O[C@H]1CN(C)S(=O)(=O)c1ccc(Cl)cc1	53	.	.	.	.	.
O=C(NC(=S)Nc1ccc(N2CCOCC2)cc1)c1ccccc1	.	.	.	.	.	.
COc1cccc(NC(=O)Nc2nc(SC(C)(C)C)ns2)c1	76.5	.	.	.	.	.
CCCn1c(SCC(=O)Nc2cccc(S(=O)(=O)NC3=NCCCCC3)c2)nc2ccccc2c1=O	78	.	.	57	.	.
COCCn1c(C)cc(C(=O)COC(=O)CNC(=O)c2ccccc2)c1C	63	.	.	54	.	.
O=C(c1ccccc1)N1C[C@@H]2[C@H](c3ccccc31)[C@H](CO)N2Cc1ccccc1F	/	.	/	/	.	.
COc1cc(C2CC(=O)c3c([nH]c(C(=O)OCCOC(C)C)c3C)C2)cc(OC)c1OC (stereo not drawn)	61.4	.	.	.	.	.
O=C(NN=Cc1c(O)ccc2ccccc12)c1ccc2c(c1)OCO2	.	.	74	.	.	.
Nc1cccc(O)c1	.	.	.	.	/	.
COc1ccc(-c2cn(CC[C@@H]3CC[C@H](NC(=O)Cc4ccccn4)[C@H](CO)O3)nn2)cc1	/	.	/	/	90.4	.
C[C@H](CO)N1C[C@H](C)[C@@H](CN(C)Cc2ccc(C(F)(F)F)cc2)Oc2ccc(NC(=O)Nc3ccccc3)cc2C1=O	/	.	/	/	/	.
Cc1cc(C(=O)Nc2ccc3ccccc3c2)oc1C	.	.	.	.	.	.
COc1cc(NC(=O)Nc2ccccc2)c(OC)cc1NC(=O)CN1CCCCC1	78	/	.	/	/	/
Cc1nn(-c2ccccc2)c(Cl)c1/C=N/NC(=O)c1cccc(S(=O)(=O)N2CCCC2)c1	62	.	.	.	.	.
O=C(NCN1CCN(c2ccccc2F)CC1)c1ccccc1	.	/	.	.	.	/
COC(=O)c1ccc(CSc2n[nH]c(C)n2)o1	.	.	.	.	78	.
COCCn1c(Cc2ccccc2)nnc1SCC(=O)Nc1ccccc1	.	.	.	.	.	.
Cc1n[nH]c(C)c1CCNC(=O)C1CCC(=O)N(CCc2cccc(F)c2)C1 (stereo not drawn)	58	.	.	.	.	.

Screening results from PubChem BioAssay.
